Test results published in PubChem BioAssay AID1835 (Johns Hopkins Ion Channel Center, 2009).
About 750 (31%) of roughly 2,400 compounds were called active. The list shows a part of the results. A number with no mark means an inactive call.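 The calls were made as follows: active = median signal gain over dofetilide-blocked control wells reaching their mean plus 3 SD, so readout 1 at least 0; inactive = the rest.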

biological target: Voltage-gated inwardly rectifying potassium channel KCNH2 (Homo sapiens) (UniProt Q12809); test: hERG protection against dofetilide inhibition, confirmation, cell-based, thallium flux, duplicate retest, dofetilide IC70 (AID 1835); conditions: hERG cell line, FluxOR thallium flux, dofetilide-blocked; at 10 µM; stronger effect = higher value
Sequence (Q12809 whole entry, looked up): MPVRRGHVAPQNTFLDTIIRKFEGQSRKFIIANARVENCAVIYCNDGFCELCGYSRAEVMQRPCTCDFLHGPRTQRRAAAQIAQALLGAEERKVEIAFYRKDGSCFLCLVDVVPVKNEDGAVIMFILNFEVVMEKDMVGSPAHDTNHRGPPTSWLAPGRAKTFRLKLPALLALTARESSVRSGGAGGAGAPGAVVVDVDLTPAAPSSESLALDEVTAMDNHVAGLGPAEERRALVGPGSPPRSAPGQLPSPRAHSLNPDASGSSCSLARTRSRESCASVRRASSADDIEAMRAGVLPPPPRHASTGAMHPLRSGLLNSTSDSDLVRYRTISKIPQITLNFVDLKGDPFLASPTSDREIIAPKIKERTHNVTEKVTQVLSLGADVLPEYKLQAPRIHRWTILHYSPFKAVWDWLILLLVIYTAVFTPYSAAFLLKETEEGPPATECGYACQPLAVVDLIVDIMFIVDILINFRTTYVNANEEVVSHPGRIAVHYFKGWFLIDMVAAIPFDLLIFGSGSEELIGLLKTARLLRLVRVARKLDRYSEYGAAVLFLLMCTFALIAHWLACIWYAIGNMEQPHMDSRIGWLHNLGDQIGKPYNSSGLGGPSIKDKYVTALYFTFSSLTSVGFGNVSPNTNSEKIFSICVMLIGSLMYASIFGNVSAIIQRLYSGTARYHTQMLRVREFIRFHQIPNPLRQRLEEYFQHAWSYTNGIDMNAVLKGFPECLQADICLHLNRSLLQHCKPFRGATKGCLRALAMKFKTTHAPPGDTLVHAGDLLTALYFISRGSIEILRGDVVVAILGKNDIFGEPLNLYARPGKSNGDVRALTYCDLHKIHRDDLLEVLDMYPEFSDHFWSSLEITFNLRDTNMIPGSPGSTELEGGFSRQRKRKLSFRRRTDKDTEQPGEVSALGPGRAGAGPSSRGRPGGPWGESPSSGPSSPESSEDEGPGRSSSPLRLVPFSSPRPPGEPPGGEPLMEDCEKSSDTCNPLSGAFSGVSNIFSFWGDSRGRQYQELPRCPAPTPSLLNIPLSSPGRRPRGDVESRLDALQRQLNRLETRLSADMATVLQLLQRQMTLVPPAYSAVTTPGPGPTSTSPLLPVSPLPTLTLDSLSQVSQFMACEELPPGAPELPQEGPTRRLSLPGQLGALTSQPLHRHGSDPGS

| Compound | activity increase over dofetilide control, less the hit threshold |
| --- | --- |
| CCCOc1ccc(C(=O)NNC(=S)NC(=O)c2cccs2)cc1 | -44% |
| CN1/C(=C/C=C(C#N)C#N)C=Cc2ccccc21 | 66% (active) |
| Cc1cc(Cl)c(S(N)(=O)=O)cc1OCC(=O)NC1CCCCC1 | -8% |
| CCOc1cc(NC(=S)N2CCC(C(N)=O)CC2)c(C(=O)OC)cc1OCC | -4% |
| CC(=O)c1c(N)[nH]c(-c2ccccc2)nc1=S | 1% (active) |
| CC(C)N(Cc1ccccc1)C(=S)NC(=O)C1(C)CC1(Cl)Cl (stereo not given) | 35% (active) |
| CSc1ccc(S(=O)(=O)N2CCC(C(=O)Nc3ccccc3C(F)(F)F)CC2)cc1 | -17% |
| CNC(=S)N/N=C/c1cc(Br)cc(Br)c1O | -3% |
| CCCCC1C2=C(CCCC2=O)OC2=C1C(=O)CCC2 | -13% |
| FC(F)(F)c1cnc2c(c1)[nH]c(=S)n2-c1ccc(Cl)cc1 | 21% (active) |
| C/C(N)=C(/C#N)C(=O)COC(=O)C1CCC(C(C)(C)C)CC1 (stereo not given) | -7% |
| COCCCNC(=O)CCc1nnc(Cc2ccc(-c3ccccc3)cc2)o1 | -16% |
| Cn1nnnc1SCC(=O)Nc1ccccn1 | 4% (active) |
| Cc1ccc(C(C(=O)NC(C)(C)C)N(Cc2cccnc2)C(=O)C(=O)NC2CCCCC2)o1 (stereo not given) | 0% (active) |
| Cc1cc2nccc(-c3ccc(Cl)cc3Cl)n2n1 | -3% |
| O=C(CCc1nc(-c2ccccc2)no1)N1CCCC1 | -20% |
| COc1ccc(C)cc1NC(=O)Nc1ccc(C(=O)N2CCCC2)cc1 | -5% |
| COc1ccc(NC(=O)C(=O)NNC(=O)COc2ccc(OC)cc2)cc1 | -12% |
| COc1ccc2ncc(OC(C)=O)cc2c1 | -14% |
| COc1ccccc1C(=O)NC(=S)NNC(=O)c1sc2ccccc2c1Cl | -18% |
| O=C(COC(=O)c1cc(NS(=O)(=O)c2cccs2)ccc1O)Nc1cc(Cl)ccc1Cl | -4% |
| C=C(C)CSc1nnc2[nH]c(=O)cc(N)n12 | -19% |
| COc1cc2c(=O)nc3n(c2cc1OC)C(c1ccccc1)N=C(N)N3 (stereo not given) | -8% |
| O=C(NNC(=O)c1ccc(Cl)cc1Cl)c1cnccn1 | -16% |
| CC(C)CNC(=S)NC(=O)c1ccc(Cl)cc1 | 19% (active) |

| Compound | activity increase over dofetilide control, less the hit threshold |
| --- | --- |
| CC(/C=C1\N=C(SCc2ccccc2Cl)SC1=O)=C\c1ccccc1 | -9% |
| CN(C)S(=O)(=O)c1cc(NC2CC(=O)N(c3ccc(F)cc3)C2=O)ccc1Cl (stereo not given) | -2% |
| Cc1cc(C)cc(-n2ncc3c2CCCC3NC(=O)c2csnn2)c1 (stereo not given) | 58% (active) |
| Cn1ncc2c(O/N=C(\N)c3ccc(C(F)(F)F)cc3)ncnc21 | -15% |
| CC(C)C(O)(C#CCN1CCCC1)c1ccccc1 (stereo not given) | -16% |
| CC1CCCN(C(=O)COC(=O)c2cc(-c3cccs3)nn2-c2ccccc2)C1 (stereo not given) | -29% |
| CCCCCC(=O)NNC(=S)NC(=O)c1ccc([N+](=O)[O-])cc1 | -24% |
| O=C(NC(=S)Nc1ccccc1Br)c1ccco1 | -1% |
| O=C(NC(=S)N1CCCC(C(F)(F)F)C1)c1ccc(F)cc1 (stereo not given) | 19% (active) |
| C/C(=N\NC(=O)c1cc2ccccc2cc1O)c1ccc(C)o1 | 50% (active) |
| Cc1ccccc1CC(=O)NC1CCN(Cc2ccccc2)CC1 | -1% |
| COc1ccc(C(=O)N2CCN(Cc3ccc4c(c3)OCO4)CC2)cc1[N+](=O)[O-] | -7% |
| O=C(NC1CCCC1)C(c1ccncc1)N(C(=O)Cn1nnc(-c2ccccc2F)n1)c1cccc(F)c1 (stereo not given) | -14% |
| COc1ccc(S(=O)(=O)N2CCCC(C(=O)Nc3ccc(OC)c(OC)c3)C2)cc1 (stereo not given) | -22% |
| CCOC(=O)N1CCN(c2c(-c3ccc(C)c(C)c3)c(=O)c2=O)CC1 | 1% (active) |
| CCNC(=S)N/N=C1\C(=O)c2cccc3cccc1c23 | 9% (active) |
| CC1=C(C)CS(=O)N(c2ccc(S(N)(=O)=O)cc2)C1 (stereo not given) | -3% |
| CCOc1ccc(N)c(SSc2cc(OCC)ccc2N)c1 | -43% |
| S=c1[nH]c2ccccc2n2cccc12 | -4% |
| Cc1ccc(/C=N/Nc2ccc(C(=O)O)cc2)o1 | 1% (active) |
| CC1(C)Cc2c(ccc3ccccc23)C2=C(C(=O)N3CCCC3)C(=O)C(=O)N21 | -16% |
| COc1ccc(CCNC(=O)CSc2ccc3nnc(CCNC(=O)c4ccccc4)n3n2)cc1OC | -13% |
| O=C(NC(=S)Nc1ccccc1Cl)c1csnn1 | 79% (active) |
| CCCCCCC1CCC(C(=O)N2CCOCC2)CC1 (stereo not given) | -5% |
| N#CC(=C1SC=CS1)c1nc(-c2ccccc2)cs1 | -7% |
